# Assay outcomes deposited in PubChem by several laboratories.
# TIM10 inh = growth inhibitors of isogenic TIM10 control yeast, primary screen, counter-screen for tim10-1 yeast inhibitor project, luminescence, uHTS; inhibition, % at 10 µM; S. cerevisiae TIM10 strain growth, BacTiter-Glo luminescence, 24 h; 1.4% of 330,000 active; AID 463195, 2010;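 active = inhibition of 40% or more at the single tested concentration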;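 note: wild-type TIM10 isogenic control strain grown at permissive 25 °C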
# SKKanGAS inh = S. pyogenes SKKanGAS growth inhibitors in kanamycin, primary screen, streptokinase expression inhibitor project, SKKanGAS strain, BacTiter-Glo luminescence; 6 h; inhibition, % at 7.5 µM; 1.3% of 300,000 active; AID 1662, 2009;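 active = mean replicate score, as percent of positive control median, at least 50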;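 note: strain carries kanamycin resistance gene driven by streptokinase promoter and grows in 40 µg/ml kanamycin; loss of luminescence reflects streptokinase promoter inhibition or plain growth inhibition; 0% = median of DMSO wells and 100% = positive control at its reference dose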
# ATG4B inh = ATG4B protease inhibitors, primary screen, biochemical, fluorescence, uHTS; 0.51% of 340,000 active; AID 504462, 2011; Cysteine protease ATG4B (Homo sapiens), Q9Y4P1; ATG4B cleavage of LC3-PLA2, NBD-HPC fluorescence, 1 h; inhibition, % at 8.33 µM; in the data active = inhibition above about 40%
# Target sequence (Q9Y4P1 whole entry, looked up): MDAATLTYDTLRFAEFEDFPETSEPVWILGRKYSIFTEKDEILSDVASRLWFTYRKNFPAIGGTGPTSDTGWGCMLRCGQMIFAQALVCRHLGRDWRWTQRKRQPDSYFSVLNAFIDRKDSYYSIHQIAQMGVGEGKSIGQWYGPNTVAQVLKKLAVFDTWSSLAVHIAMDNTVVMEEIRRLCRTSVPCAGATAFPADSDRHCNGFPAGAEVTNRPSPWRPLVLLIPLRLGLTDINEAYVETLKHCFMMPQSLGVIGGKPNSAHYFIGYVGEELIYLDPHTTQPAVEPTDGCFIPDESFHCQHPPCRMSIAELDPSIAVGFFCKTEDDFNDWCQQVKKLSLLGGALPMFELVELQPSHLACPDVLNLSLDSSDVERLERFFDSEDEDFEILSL
# PfHsp90 set2 = growth inhibition of PfHsp90-expressing yeast, primary screen, antimalarial PfHsp90 inhibitor project, S. cerevisiae, BacTiter-Glo luminescence, single point, set 2; BacTiter-Glo ATP, 48 h; yeast lacking PDR1 and PDR3 efflux regulators; inhibition, % at 9.4 µM; 0.32% of 310,000 active; AID 504621, 2011;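 active = every replicate shows inhibition above about 80%, whatever the replicate mean, limit read from the data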;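 note: 0% = DMSO neutral controls and 100% = 20 µM radicicol positive controls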
# tim23-1 inh = growth inhibitors of tim23-1 mutant yeast, primary screen, luminescence, uHTS; S. cerevisiae tim23-1 growth, BacTiter-Glo luminescence, 24 h; inhibition, % at 20 µM; 1.3% of 330,000 active;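 active = growth inhibition of the mutant yeast at or above 50%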;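 note: temperature-sensitive mutant grown at 25 °C; plate controls were DMSO-treated mutant yeast for no effect and medium wells lacking yeast for full effect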
# tim10-1 inh = growth inhibitors of tim10-1 mutant yeast, primary screen, luminescence, uHTS. S. cerevisiae tim10-1 ts strain growth, BacTiter-Glo, 24 h. inhibition, % at 20 µM. 2.2% of 330,000 active. AID 463190, 2010;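 active = inhibition of at least 40%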;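 note: mutant grown at 25 °C; 0% = DMSO wells with yeast and 100% = wells holding no yeast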
# Active calls of the source: *; . = not tested or not shown. The list is not random: actives were taken first. Their share in the collection is about 4.7%.
SMILES,TIM10 inh,SKKanGAS inh,ATG4B inh,PfHsp90 set2,tim23-1 inh,tim10-1 inh
CCCCn1c(O)c(C(CC)=Nc2ccc(OCC)cc2)c(=O)[nH]c1=O,37,55*,-2,9,18,27
O=C(N/N=C/c1c(O)n(CCc2ccccc2)c(=O)[nH]c1=O)c1ccccc1O,-13,103*,5,-23,1,3
CN(C)[C@@H]1C(=O)C(C(N)=O)=C(O)[C@@]2(O)C(=O)C3=C(O)c4c(O)cccc4[C@@](C)(O)C3C[C@@H]12 (some centres undefined),-2,109*,-5,14,-1,3
C=C(C)[C@@H]1C2C(=O)O[C@H]1[C@H]1OC(=O)[C@@]34OC3C[C@]2(O)[C@@]14C (some centres undefined),10,.,0,5,0,-17
O=c1c2ccccc2nc(-c2cccs2)n1-c1ccccc1,7,5,9,-28,28,28
COc1ccc(C(=O)C2CCCN(Cc3cnc(C)s3)C2)c(OC)c1 (centres undefined),-15,2,6,-1,9,-1
C=CCn1c(O)c(C(CC)=Nc2ccc(NC(C)=O)cc2)c(=O)[nH]c1=O,37,-2,-11,5,13,8
CC(O)C1C=CC=CC(=O)OC2CC3OC4C5OC5(C)CCC4(COC(=O)C4OC4(C)C(O)CO1)C2(C)C31CO1 (centres undefined),.,.,-2,-4,.,.
CN(C)[C@@H]1C(=O)C(C(N)=O)=C(O)[C@@]2(O)C(=O)C3=C(O)c4c(O)ccc(Cl)c4[C@@](C)(O)[C@H]3C[C@@H]12,.,109*,-18,-25,.,.
CCCCCCC(Cl)(Cn1ccnc1)c1ccccc1 (centres undefined),-123,1,4,101*,-217,-39
COc1cccc(CC(=O)N2CCN(Cc3cccc(Cl)c3)CC2)c1,18,-3,-3,11,35,29
O=[N+]([O-])/C=C/c1c(Cl)cccc1Cl,.,.,6,145*,.,.
Cn1ncc(Cl)c1C(=O)N1CCC2(CC1)OCCO2,1,51*,-5,16,0,1
C[CH2][Hg][S]c1ccccc1C(=O)O,31,.,1,109*,35,-24
COc1ccc(-n2c(/C=C/c3ccc(O)c(OC)c3)nc3ccccc3c2=O)cc1,1,91*,11,-16,43,5
Cc1noc(C)c1CSCC(=O)Nc1ccc(C#N)c(Cl)c1,0,.,-47,2,-2,-12
CC(=NNC(=S)N1CC2CCC(CC2)C1)c1nccs1,.,.,3,121*,.,.
C[C@H]1CC[C@@]2(C)[C@@H](CC[C@@H]3[C@@H]2CC[C@]2(C)[C@@H](O)CC[C@@H]32)C1,-3,87*,-3,-3,21,-8
C=CCn1c(O)c(C(C)=Nc2ccc(N(CC)CC)cc2)c(=O)[nH]c1=O,20,76*,-3,-2,3,18
CCOc1ccc(N)cc1,.,.,-8,-8,.,.
CC(=O)OC1(C)CC(C)C(=O)C(C(O)CC2CC(=O)NC(=O)C2)C1 (centres undefined),.,.,-5,105*,.,.
COc1cccc(NP(=O)(Oc2ccc(Cl)cc2)Oc2ccc(Cl)cc2)c1,23,56*,6,-19,16,12
CCOC(=O)[C@@]1(C#N)[C@@H]2C=CC(C(N)=O)=CN2[C@@H](C(N)=O)[C@@H]1c1cccc(Cl)c1,4,5,94*,-18,21,16
CC(C)(C)C(O)C(Oc1ccc(Cl)cc1)n1cncn1 (centres undefined),-85,3,4,102*,-201,-68
CCOCCCn1c(N)c(C(=O)Nc2sc3c(c2C(=O)OC)CCCC3)c2nc3ccccc3nc21,17,20,-2,-26,6,4
SMILES,TIM10 inh,SKKanGAS inh,ATG4B inh,PfHsp90 set2,tim23-1 inh,tim10-1 inh
CC(=O)OC1C(=O)OCC23CCC4(C)OC4C2OC2CC(OC(=O)C=CC=CC(=O)OCCC1C)C3(C)C21CO1 (centres undefined),.,.,6,131*,.,.
Oc1c(Br)cc(Br)cc1Oc1ccc(Br)cc1Br,.,107*,.,.,.,.
CN1CCN(C(=O)COc2ccc(S(=O)(=O)N(C)Cc3ccccc3)cc2)CC1,-3,-9,-1,0,8,6
CCn1c(O)c(/C=N/N2CCOCC2)c(=O)n(CC)c1=S,10,4,0,13,13,21
C=CCn1c(O)c(C(C)=Nc2ccc(N(C)C)cc2)c(=O)[nH]c1=O,16,-1,-1,.,15,26
C=CCn1c(O)c(C(CC)=Nc2ccc(N(CC)CC)cc2)c(=O)[nH]c1=O,7,101*,3,.,0,4
COc1nc2ccccc2c(=O)n1-c1ccc(C)cc1,-6,-4,10,2,7,9
CCOC(=O)c1c(NC(=O)c2c(N)n(CCCOC)c3nc4ccccc4nc23)sc2c1CCCC2,12,56*,-12,-1,11,10
CC1(C)CN=C(Nc2nc3ccccc3s2)S1,-28,61*,-3,-13,24,10
CCCCCn1c(=O)c(C(=O)Nc2ncccc2C)c(O)c2ccccc21,-15,101*,-9,29,-5,-21
CC(C)OCCCNC(=O)c1c(N)n(CC2CCCO2)c2nc3ccccc3nc12 (centres undefined),18,-2,-25,2,30,29
CCCCn1c(O)c(C(CC)=NCc2cccnc2)c(=O)[nH]c1=O,1,-12,0,35,4,4
O=P(Nc1ccccc1)(Nc1ccccc1)Oc1ccc(Cl)cc1,23,10,-1,5,23,26
Brc1ccc(Oc2ccc(Br)cc2Br)c(Br)c1,-4,.,-1,-25,-11,-31
CCn1nc(-c2cccs2)nc2c(=O)n(C)c(=O)nc1-2,.,.,86*,108*,.,.
Cn1c(O)c(C(=Nc2ccc(F)cc2)c2ccccc2Cl)c(=O)n(C)c1=O,-4,-4,-4,106*,22,-12
O=[N+]([O-])c1cc(F)c(N2CCCCCC2)cc1N1CCNCC1,21,4,5,-19,24,22
O=C1C=CC(=O)C2C1C1(Cl)C(Cl)=C(Cl)C2(Cl)C1(Cl)Cl (centres undefined),.,.,16,92*,.,.
COc1cc(OC)c([C@H]2C=C(C)[C@H]3C[C@@H]2C3(C)C)c(OC)c1,5,97*,-3,17,-8,-4
